FECH block: inhibitors of human ferrochelatase, primary screen, biochemical, purified FECH, Ni-mesoporphyrin absorbance | Ni-mesoporphyrin absorbance 550 nm | hit rate 3.3% among 20,000 | calls only at 10 µM (by protocol) | AID 1671448, 2021;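 active = enzyme reaction rate more than 3 SD below the solvent-only control wells on the same plate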;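 note: lower slope than DMSO wells means FECH inhibition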
Target sequence (P22830 whole entry, looked up): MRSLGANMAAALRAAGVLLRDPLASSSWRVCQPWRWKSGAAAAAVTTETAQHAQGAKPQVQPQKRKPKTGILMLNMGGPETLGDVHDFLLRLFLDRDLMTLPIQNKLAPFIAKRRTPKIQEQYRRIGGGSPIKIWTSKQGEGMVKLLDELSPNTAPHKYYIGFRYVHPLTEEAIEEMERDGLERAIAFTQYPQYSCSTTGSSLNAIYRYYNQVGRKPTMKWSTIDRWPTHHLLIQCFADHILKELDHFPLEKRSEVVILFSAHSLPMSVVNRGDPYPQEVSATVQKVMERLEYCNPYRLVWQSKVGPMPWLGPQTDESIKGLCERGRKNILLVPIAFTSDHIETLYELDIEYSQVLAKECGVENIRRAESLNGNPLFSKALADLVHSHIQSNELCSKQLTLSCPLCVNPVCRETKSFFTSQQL
Calls only; 0 = inactive; + = active, no number. This is one part of a sample in which hits are shown more often than they occur.

SMILES | FECH block
NS(=O)(=O)c1ccc(NC(=O)c2cc(-c3ccc(Cl)cc3)on2)cc1 | +
Cc1ccc(N2C(=O)CCS2(=O)=O)cc1S(=O)(=O)Nc1ccccc1 | +
Cc1ccc(CNc2ncnc3oc4c(c23)CCCC4)o1 | 0
CCCc1cc(Sc2ccc(NC(=O)c3ccc(OC)c(OC)c3)cc2)n2ncnc2n1 | 0
O=C(NCCc1c[nH]c2ccccc12)c1nc[nH]c1C(=O)NCc1ccccn1 | 0
CCOc1ccc(NC(=O)CN2CCCN(Cc3cccc(C)c3)S2(=O)=O)cc1 | +
Cc1cccc(CN2CCN(CC(=O)Nc3c(C)cccc3C)S2(=O)=O)c1 | 0
CC(C)n1cnc2nc(CSc3ccccc3NC(=O)c3cccc(Cl)c3)cc(=O)n21 | 0
COC(=O)c1cc(S(=O)(=O)N2CCCC2C(=O)Nc2cccc(OC)c2)cn1C (stereo not drawn) | 0
CC(=O)Nc1ccc(S(=O)(=O)N2CCN(c3nc(C)cc(N4CCCC4)n3)CC2)cc1 | 0
Cn1nnc(-c2ccc(C(=O)NCc3cnn4ccccc34)cc2)n1 | 0
CC(C)Cn1c(CNS(=O)(=O)c2ccccc2F)nc2cccnc21 | 0
CC(C)C(=O)Nc1sc2c(c1-c1nc3ccccc3s1)CCN(C)C2 | 0
CCN(Cc1nc(COC)no1)C(=O)c1ccc2ccccc2n1 | 0
COC(=O)c1ccc(C(=O)OC)c(NC(=O)N2CCC(n3c(C)nc4cccnc43)CC2)c1 | 0
CC(C)c1nnc2sc(C3CCCO3)nn12 (stereo not drawn) | 0
O=C(Nc1nc2n(n1)C(c1ccc(F)cc1)C=C(c1ccccc1)N2)c1ccc(Cl)cc1 (stereo not drawn) | 0
Cc1ccc(CNC(=O)CN2CCN(Cc3ccc(F)cc3)S2(=O)=O)cc1 | 0
CCc1nc(OCC(=O)NCc2ccccc2C)c2c(-c3ccc(F)cc3)noc2n1 | 0
COc1ccccc1NC(=O)Nc1nc(CC(=O)Nc2ccccc2C)cs1 | 0
CCc1ccc(Cn2c(CNS(=O)(=O)c3ccc([N+](=O)[O-])cc3)nc3cccnc32)cc1 | +
COc1ccc(Nc2cc(C)nc(N3CCN(S(=O)(=O)c4cccc(F)c4)CC3)n2)cc1 | 0
Cc1nc(C2CCCNC2)cc(N2CCC3(CC2)Nc2ccccc2NC3=O)n1 (stereo not drawn) | 0
Cc1ccc(C(=O)Nc2nc3n(n2)C(c2c(F)cccc2Cl)C=C(c2ccc(Cl)cc2)N3)cc1 (stereo not drawn) | 0
Nc1nc(N2CCCCCC2)ncc1S(=O)(=O)c1cccs1 | +
SMILES | FECH block
Cc1cccc(Cn2c(CNS(=O)(=O)c3ccc(F)cc3)nc3cccnc32)c1 | 0
COc1ccc2[nH]c(CNC(C)Cn3nc(C)cc3C)cc2c1 (stereo not drawn) | 0
COc1ccc(NCc2cc(=O)n3[nH]c(NCc4ccccc4)nc3n2)cc1 | 0
Cc1cc(C)n2nc(N(C)S(=O)(=O)c3ccc(Cl)cc3)nc2n1 | 0
CCOc1ncccc1-c1ccc(-c2nnc(C)o2)cc1 | 0
COc1ccc(NC(=O)N2CCN(c3cc(-c4cccc(C)c4)ncn3)CC2)cc1OC | 0
Cc1cc(N2CCCC2)nc(N2CCN(S(C)(=O)=O)CC2)n1 | 0
CCNC(=O)CN1c2ccc(Br)cc2-c2ccccc2S1(=O)=O | +
O=C1CC(=O)Nc2cc(S(=O)(=O)N3CCOCC3)ccc2N1 | 0
Cc1ccc(S(=O)(=O)N2CCN(Cc3nc4cccnc4n3-c3cccc(F)c3)CC2)cc1C | 0
Cc1ccc(N(Cc2nc3nc(C)c(Cl)c(C)n3n2)C(=O)c2ccccc2C)cc1 | 0
CCCCNc1nc(Nc2ccc(F)cc2)c2cnn(-c3ccccc3)c2n1 | 0
CCc1c(C(=O)N(C)CCn2ccnc2C)[nH]c2ccccc12 | 0
CC(=O)NCCCc1n[nH]c(Cc2ccccc2)n1 | 0
CCc1nc(CN2CCN3CCN(C)CC3C2)c(C)[nH]1 (stereo not drawn) | 0
Cc1cc(N(C)C)nc(N2CCN(S(=O)(=O)c3ccc(C)c(C)c3)CC2)n1 | 0
Cc1cccc(CN2CCCN(CC(=O)Nc3ccccc3F)S2(=O)=O)c1 | +
COc1ccc(CCNC(=O)CN2CCN(Cc3ccc(F)cc3Cl)S2(=O)=O)cc1OC | +
O=C(O)c1cc(O)cc(-c2ccccc2CN2CCOCC2)c1 | +
O=c1c2c(nc3nc(CNc4cccc(C(F)(F)F)c4)[nH]n13)CCC2 | +
COc1ccc(S(=O)(=O)N2CCN(Cc3nc4cccnc4n3-c3ccccc3)CC2)cc1 | 0
CCOC(=O)Cn1c(=O)c2cnc(-c3ccc(Cl)cc3)nc2n(C)c1=O | 0
O=C(CN1CCN(Cc2ccccc2Cl)S1(=O)=O)Nc1ccc(F)cc1 | 0
COc1c(F)cccc1C(=O)NC(C)c1cn2ccsc2n1 (stereo not drawn) | 0
CCCNCc1cc(=O)n2[nH]c(NCc3ccc(OC)cc3)nc2n1 | +
SMILES | FECH block
COCc1nc2cccnc2n1C1CCN(S(=O)(=O)c2ccc(Br)cc2)CC1 | 0
COC(=O)C1CCN(S(=O)(=O)c2cc(N3C(=O)CCS3(=O)=O)ccc2C)CC1 | +
COc1ccccc1NC(=O)CN1CCCN(Cc2cccc(C)c2)S1(=O)=O | +
Cc1cccc(S(=O)(=O)NCc2nc3cccnc3n2Cc2ccccc2)c1 | 0
O=c1c2c(nc3nc(CNc4ccccc4F)[nH]n13)CCC2 | 0
CCc1c(C)nc2ncnn2c1Sc1ccc(NC(=O)Nc2ccc(Cl)cc2)cc1 | 0
O=C(Nc1nc2n(n1)C(c1ccc(Cl)cc1)C=C(c1ccccc1)N2)c1cccnc1 (stereo not drawn) | +
CC(C)n1cnc2nc(CSc3ccccc3NC(=O)COc3ccc(F)cc3)cc(=O)n21 | 0
CCCNC(=O)c1ccccc1NC(=O)CN1c2ccc(C(C)C)cc2-c2ccccc2S1(=O)=O | 0
Cc1cccc(Cn2c(CNS(=O)(=O)c3ccccc3)nc3cccnc32)c1 | +
Cc1ccc(NCc2cc(=O)n3[nH]c(-c4ccc(C(C)(C)C)cc4)nc3n2)cc1C | 0
Cc1ccccc1NC(=O)N1CCC(n2cnc3cccnc32)CC1 | 0
Cc1ccc(C2=CC(c3ccccc3Cl)n3nc(NC(=O)c4ccccc4)nc3N2)cc1 (stereo not drawn) | 0
CCO[C@H]1COC[C@@H]1NC(=O)CCC(=O)NC1CCCCCCC1 | 0
Cc1ccc(NC(=O)CN2CCCN(Cc3cccc(Cl)c3)S2(=O)=O)c(Cl)c1 | +
CCN(CC)c1ncc(NS(=O)(=O)c2ccc(CC(C)C)cc2)cc1C(=O)O | 0
CCc1c(C)nc2ncnn2c1Sc1ccc(NC(=O)Nc2ccc(OC)c(OC)c2)cc1 | 0
CCc1nc(CNC(=O)C(c2cccc(C)c2)N(C)C)cs1 (stereo not drawn) | 0
CSc1nc(-c2ccccc2)c(C#N)c(N2CCN(c3cccc(C)c3)CC2)n1 | 0
CC(Cc1cn(Cc2ccoc2)nn1)c1ccccc1 (stereo not drawn) | 0
CCOC(=O)c1cc2ccsc2n1CC(=O)Nc1ccccc1C | 0
CCN(Cc1ccccc1Cl)C(=O)CCNC(=O)c1ccccc1F | 0
